{"source": "PubChem BioAssay (NCATS)", "note": "“And” between values parts separate entries of the source, which are not always exact repeats. Equal values may be shown once. Records with an inconclusive call do not appear. Unmarked numbers belong to inactive results. Calls come from the whole dose curve; as a rule, active = well fitted inhibition curve with a large enough effect; inconclusive = small, poorly fitted or top-dose-only effect; inactive = flat fitted curve, though single readings scatter. % is set by controls: 0 for no effect and ±100 for the full control effect.", "data": [{"tested_on": "KB-3-1", "assay": "Cytotoxic Profiling of Annotated Libraries Using Quantitative High-Throughput Screening (AID 1296008); note: nearly all actives have a fitted effect of over 60% in size", "details": "Five cell lines viability, CellTiter-Glo ATP luminescence, 48-72 h; max response: hits give low values", "in_short": "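Cells exposed to compounds for 48 or 72 hr at 37 degrees Celsius. Viability read as ATP-coupled luminescence with CellTiter-Glo after 10 min at room temperature.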", "values": [{"molecule": "CC1(C)[C@H](C=C(Cl)Cl)[C@H]1C(=O)OCc1c(F)c(F)cc(F)c1F", "max response": "-0.195%"}, {"molecule": "OC[C@@H](O)[C@H]1O[C@@H]2O[C@@H](C(Cl)(Cl)Cl)O[C@@H]2[C@H]1O", "max response": "1.39%"}, {"molecule": "C=C[C@H]1CN2CC[C@H]1C[C@H]2[C@H](OC(=O)OCC)c1ccnc2ccc(OC)cc12", "max response": "4.99%"}, {"molecule": "Clc1ccc(C2(Cn3cncn3)OCCO2)c(Cl)c1", "max response": "4.69%"}, {"molecule": "O=C1CN(O)C(c2ccccc2)=c2cc(Cl)ccc2=N1", "max response": "-7.95%"}, {"molecule": "CC(=O)[C@H]1CC[C@H]2[C@@H]3CC[C@@H]4C[C@H](O)CC[C@]4(C)[C@H]3CC[C@]12C", "max response": "4.77%"}, {"molecule": "c1ccc2sc(SNC3CCCCC3)nc2c1", "max response": "-2.06%"}, {"molecule": "O[C@H]1[C@H]2[C@H](O)CCCN2C[C@H]1O", "max response": "-14%"}, {"molecule": "CCCCC[C@@H](O)C1C(=O)OC(C)[C@H](O)/C=C/C=C/C=C/C=C/C=C(\\C)C(O)C(O)C(O)C[C@H](O)C[C@H](O)C[C@H](O)C[C@H](O)C[C@@H]1O", "note": "(stereo partly drawn)", "max response": "-4.4% and -1.2%"}, {"molecule": "CCCCCCCCOC(=O)c1ccccc1C(=O)OCCCCCCCC", "max response": "-10%"}, {"molecule": "CC(=O)O[C@H]1CC[C@@]2(C)C(=CC[C@@H]3[C@@H]2CC[C@]2(C)C(=O)CC[C@@H]32)C1", "max response": "-3.08%"}, {"molecule": "CC[C@H]1[C@@H]2C[C@H]3[C@@H]4N(C)c5ccccc5[C@]45C[C@@H](C2[C@H]5O)N3[C@@H]1O", "note": "(stereo partly drawn)", "max response": "-5.46%"}, {"molecule": "ClC1=C(Cl)[C@]2(Cl)[C@@H]3[C@H]4C[C@H]([C@@H]5O[C@H]45)[C@@H]3[C@@]1(Cl)C2(Cl)Cl", "max response": "-3.16%"}]}]}
